Data from PubChem BioAssay AID624377 (The Scripps Research Institute Molecular Screening Center, 2012).
In all, about 360,000 compounds went through this assay and about 680 (0.19%) were called active. Rule as the data show it: active = inhibition above about 25%; inactive = the rest. Shown is part of a subset that was picked to be rich in actives.

Molecular target: Arf-GAP with SH3 domain, ANK repeat and PH domain-containing protein 1 (Homo sapiens) (UniProt Q9ULH1)
Assay: inhibitors of human ASAP1 ArfGAP activity, primary screen, biochemical, fluorescence polarization (AID 624377);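 also: 0% = vehicle with enzyme and substrate and 100% = no enzyme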
Settings: ASAP1-stimulated ARF1 GTP hydrolysis, GDP FP detection; at 16.5 µM; stronger effect = higher value

Chain of Arf-GAP with SH3 domain, ANK repeat and PH domain-containing protein 1 (Homo sapiens) (Q9ULH1 325-724 limits assumed): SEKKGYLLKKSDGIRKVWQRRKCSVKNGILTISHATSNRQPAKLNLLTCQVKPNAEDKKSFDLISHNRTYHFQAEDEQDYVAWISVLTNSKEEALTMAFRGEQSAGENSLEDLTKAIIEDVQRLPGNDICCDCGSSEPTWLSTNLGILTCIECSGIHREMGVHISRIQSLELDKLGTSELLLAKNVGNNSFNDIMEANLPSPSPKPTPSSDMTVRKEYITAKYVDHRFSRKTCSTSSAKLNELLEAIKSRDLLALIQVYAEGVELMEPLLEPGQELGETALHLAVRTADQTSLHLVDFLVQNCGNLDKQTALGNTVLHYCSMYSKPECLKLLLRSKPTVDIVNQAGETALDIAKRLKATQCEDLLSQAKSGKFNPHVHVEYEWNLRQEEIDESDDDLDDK

inhibition, inactive:
COC(=O)C1=C(C)N(Cc2ccc(C(F)(F)F)cc2)C(=NCc2ccccc2)NC1c1ccccc1C(F)(F)F (stereo unspecified) -2.57%
Cc1[nH]c2ccccc2c1CC(=O)Nc1ccc(Nc2cccnc2)c(-c2cccc(Cl)c2)c1 23.9%
C#CCNc1ccc(C(=O)OCC)cc1 -6.34%
COc1ccccc1C(=O)N1O[C@]23C=C[C@]14C[C@@H](O)CC[C@]4(C)C2CC[C@]1(C)[C@@H]([C@H](C)/C=C/[C@H](C)C(C)C)CC[C@H]13 (stereo partly specified) 6.77%
Cc1cc2nc3c(=O)[nH]c(=O)nc-3n(C[C@H](O)[C@H](O)[C@H](O)CO)c2cc1C 0.24%
CN1C(=O)C(Br)(Br)CC1c1cccnc1 (stereo unspecified) 2.71%
O=C(NCc1ccccc1)[C@H]1CCCN1C(=O)[C@H]1CCCN1C(=O)N1CCOCC1 11.6%
O=C(Nc1c(Cl)c(C2CC2)nn1-c1ccccc1)C(Cl)(Cl)Cl 6.91%
Nc1nc2c(ncn2[C@@H]2O[C@H](C(=O)N[C@@H](Cc3ccccc3)C(=O)NCc3ccccc3)[C@@H](O)[C@H]2O)c(=O)[nH]1 1.52%
CC1(C)OC(=O)C2=C(CC(CCc3ccccc3)OC2c2ccc(Cl)cc2)O1 (stereo unspecified) 0.87%
COC(=O)Cc1nnn2c1[C@H](C)[C@H](c1ccccc1[N+](=O)[O-])OCC2 5.28%
COc1ccc(C2=CN(Cc3ccccc3)C(c3ccc(OC)cc3)CC2=O)cc1 (stereo unspecified) 12.3%
COCCNC(=S)N(C)[C@H]1C[C@H]2c3[nH]c4ccccc4c3CCN2C[C@H]1[C@H](C)O 6.89%
Cc1ccc(N)cc1CN1CCN(c2ncc(Cc3ccccc3)cn2)CC1 12%
C=CC[C@]12C[C@@]3(O[C@H](c4ccc(C(F)(F)F)cc4)N=C3C[C@H](c3ccc(OC)cc3)[C@H]1C)N(C1CCN(Cc3ccccc3)CC1)C2=O 5.12%
COC(=O)C1=C(C)N(Cc2cccc(C(F)(F)F)c2)C(=NCc2cccc(C(F)(F)F)c2)NC1c1ccccc1C(F)(F)F (stereo unspecified) 4.19%
COc1ccc(-c2ccc3c(n2)CCCN3S(=O)(=O)c2ccc(C)cc2)cc1 -10.4%
COc1ccc(SSc2ccc(OC)cc2C(=O)O)c(C(=O)O)c1 -8.33%
COC(=O)[C@]12C[C@H](CC(=O)NCc3ccc(OC)c(OC)c3)C(=O)N(Cc3ccccc3)C1=C[C@H](C(C)C)O[C@@H]2C1CC1 -17.1%
COc1ccc(NC(=O)N(C)C[C@@H]2OCCCC[C@@H](C)Oc3ccc(NC(=O)NC4CCCCC4)cc3C(=O)N([C@H](C)CO)C[C@@H]2C)cc1 -0.3%
COCCCNC(=O)C[C@H]1C[C@@]2(C(=O)OC)C(=C[C@H](C(C)(C)C)O[C@@H]2C)N(Cc2ccc3c(c2)OCO3)C1=O -0.04%
O=C(NCc1ccccc1)[C@H]1CCCN1C(=O)[C@H]1CCCN1C(=O)c1cc(F)cc(F)c1 5.35%
COc1ccc(-c2ccccc2C2Cc3nnccc3CN2C(=O)Nc2ccccc2)cc1 (stereo unspecified) -1.04%
C[C@@H]1CN([C@H](C)CO)C(=O)CCCn2cc(nn2)CO[C@H]1CN(C)C(=O)Nc1ccc(N2CCCCC2)cc1 -5.8%
CN1CCCc2nc(-c3ccccc3)ccc21 1.42%
CC1CCCN(c2cccc3c2S(=O)(=O)N(Cc2ccc(F)cc2)[C@@H](C)[C@H](c2ccccc2)O3)C1 (stereo partly specified) 0.02%
Nc1nc2c(ncn2[C@@H]2O[C@H](C(=O)N[C@H](Cc3ccccc3)C(=O)NCC3CCCCC3)[C@@H](O)[C@H]2O)c(=O)[nH]1 5.87%
CC[C@H](C)[C@H]1CNC(=O)C(=O)N1CC1CCN(CCc2ccc(OC)c(OC)c2)CC1 -3.91%
OCCNCCOc1ccc(Cl)c(Cl)c1 -8.06%
CC(C)(C)n1nc(C2CC2)c(Br)c1NC(=O)c1ccccc1F -0.45%
COC(=O)Nc1nc2ccc(C(=O)C3CC3)cc2[nH]1 3.58%
O=C(NN=Cc1ccco1)C(=O)Nc1ccc(Cl)c([N+](=O)[O-])c1 3.05%
O=C(O)Cn1cnc2c(NCc3ccccc3)ncnc21 -0.64%
CCCN1C(=O)c2[nH]nc(-c3ccccc3)c2C1c1ccccc1 (stereo unspecified) 0.41%
CCCCNc1cccc2c1S(=O)(=O)N[C@@H](C)CO2 5.97%
OCCNc1nc2ccccc2n1-c1ncnc2sc3c(c12)CCC3 1.46%
CC(=O)C1=C(C)N(Cc2ccccc2)C(=S)NC1c1cccc(Br)c1 (stereo unspecified) -2.66%
O=S1(=O)c2c(cccc2N2CCCCC2)O[C@H](COCc2ccccc2)CN1C1CC1 -0.37%
Cc1cc2c(nc1C)CCCN2C -12%
Fc1ccc(-c2ccc(-c3nn4c(-c5ccco5)nnc4s3)o2)cc1 -2.12%
OC(c1ccccc1)(c1ccccc1)C1CCN(CCCOc2ccc(-c3ccsc3)cc2)CC1 13.7%
CN1CCCCC(NC(=O)C(C)(C)C)C1=O (stereo unspecified) -1.72%
COc1ccc(CNS(=O)(=O)c2cc(Br)ccc2Br)cc1 -8.38%
Cc1cc(N2CCN(C(=O)OC(C)(C)C)C[C@H]2C)ccc1N1CCN(Cc2ccccc2)[C@H](C)C1 0.89%
O=S1(=O)c2ccc(Br)cc2-n2nncc2CN1Cc1cccc(Cl)c1 -4.19%
O=C(N[C@H](C(=O)N1CCC[C@H]1C(=O)NCCc1ccccc1Cl)c1ccccc1)c1ccccc1 8.89%
COC(=O)[C@]12C[C@H](CC(=O)NCCc3ccccc3OC)C(=O)N(Cc3ccccc3)C1=C[C@H](C(C)C)O[C@@H]2C1CC1 -3.14%
CC(=O)N1C[C@@H](CO)[C@@H](N(C)C(=O)C(C)(C)C)C[C@H]1c1ccccc1Br -5.76%
N#Cc1cccc(C(=O)NCC2CCN(C(=O)C(=O)c3cc4ccccc4o3)CC2)c1 -11.4%
CN1C(=O)C2CC(O)C(SC3CC4C(=O)N(C)C(=O)C4CC3O)CC2C1=O (stereo unspecified) -4.75%
CC1CCN(C(=O)c2ncn3c2C(=O)N[C@@H](C)C3)CC1 1.95%
COC(=O)N1Cc2ccnnc2CC1c1ccccc1Br (stereo unspecified) 7.59%
CC(C)[C@H]1COCCS(=O)(=O)N1Cc1ccccc1-c1cccc2c1sc1ccccc12 -8.72%
Nc1ncnc2c1ncn2[C@@H]1O[C@H](C(=O)N[C@@H](CCc2ccccc2)C(=O)NCC(=O)N2CCOCC2)[C@@H](O)[C@H]1O -8.44%
O=C(N[C@H](Cc1ccccc1)C(=O)N1CCCN(Cc2cccs2)CC1)[C@H]1O[C@@H](n2ccc(=O)[nH]c2=O)[C@H](O)[C@@H]1O -8.2%
CCOC(=O)c1ccc(NC(=O)c2c(NCc3ccccc3)[nH]c(=O)[nH]c2=O)cc1 -2.85%
COC(=O)[C@]12C[C@H](CC(=O)NCc3cccc(C(F)(F)F)c3)C(=O)N(Cc3ccc4c(c3)OCO4)C1=C[C@H](COCc1ccccc1)O[C@@H]2C 2.38%
Brc1ccc(COCCc2cn(Cc3ccccc3)c3ccccc23)cc1 -1.81%
CC(C)C[C@H](NC(=O)CC1CCCC1)C(=O)N1CCC[C@H]1C(=O)NCc1ccccc1 -6.9%
CCCCCCCCN1C(=O)[C@@H](CC(=O)NCc2ccccc2)C[C@@]2(C(=O)OC)C1=C[C@H](C(C)(C)C)O[C@@H]2C 4.65%
CC(C)[C@@H](C)/C=C/[C@@H](C)[C@H]1CC[C@@H]2[C@]1(C)CCC1[C@]23C=C[C@]2(C[C@@H](O)CC[C@]12C)N(c1ccc([N+](=O)[O-])cn1)O3 (stereo partly specified) 7.77%
Cc1ccc2nc(SCC(=O)N3CCN(c4ccccc4)CC3)nc(=O)n2c1 14.1%
COC(=O)C1=C(C)N(Cc2cccc(C(F)(F)F)c2)C(=NCc2ccccc2)NC1c1ccc(Cl)cc1 (stereo unspecified) 8.8%
Nc1c(-c2cccc(Cl)c2)cnn1-c1cccc([N+](=O)[O-])c1 3.08%
CCCCCCCCN1C(=O)[C@@H](CC(=O)N2CCN(C(=O)OCC)CC2)C[C@@]2(C(=O)OC)C1=C[C@H](C1CCCC1)O[C@@H]2C -6.71%
COc1ccccc1CCn1cnc(-c2ccccc2)c1C(C)C 16.9%
COCc1[nH]nc2c1C(c1ccccc1)N(c1ccccc1)C2=O (stereo unspecified) -1.83%
COc1cccc(-c2cc(CNC(=O)[C@@H](Cc3ccccc3)NC(=O)[C@H]3O[C@@H](n4cnc(C(N)=O)n4)[C@H](O)[C@@H]3O)no2)c1 0.63%
COC(=O)C1=C(C)N(Cc2ccccc2C(F)(F)F)C(=NCc2ccc(OC)cc2)NC1c1cccc(C(F)(F)F)c1 (stereo unspecified) -0.5%
O=C(NCc1ccccc1)[C@@H]1CCCN1C(=O)[C@H]1CCCN1C(=O)c1cccc(Cl)c1 5.06%
C[C@@H](CN1C2=NC[C@@H](Cc3ccccc3)N2C[C@H]1Cc1ccc(O)cc1)NC(=O)CCC1CCCCC1 -1.15%

inhibition, active:
CCn1c2ccccc2c2cc(NC(=O)C/C(C)=N/NC(=O)c3ccccc3N)ccc21 27%
CCC(=C/c1sc2ccc3ccccc3c2[n+]1C)/C=C1\Sc2ccc3ccccc3c2N1C 41.1%
COC(=O)c1ccc(NCC(=O)c2ccccc2)cc1 24.7%
CC(=O)Nc1cc(-c2ccc(N3CCN(C)CC3)cc2)cn2c(-c3ccc(F)cc3)cnc12 24.7%
C=CCNc1nc(N)c(C(=C(C#N)C#N)c2ccccc2)s1 29.1%
